This passage reports composite z-score results from PubChem BioAssay.

Structures are written as SMILES.

In this experiment the target is Follistatin (Homo sapiens) (UniProt P19883). As to the kind of experiment: FST protein binding to printed compounds – biochemical, small-molecule microarray, 635/667 nm fluorescence, primary screen (AID 1132). The settings on record: 635 nm fluorescence, higher = more signal.
Follistatin (Homo sapiens), sequence (P19883 whole entry, looked up): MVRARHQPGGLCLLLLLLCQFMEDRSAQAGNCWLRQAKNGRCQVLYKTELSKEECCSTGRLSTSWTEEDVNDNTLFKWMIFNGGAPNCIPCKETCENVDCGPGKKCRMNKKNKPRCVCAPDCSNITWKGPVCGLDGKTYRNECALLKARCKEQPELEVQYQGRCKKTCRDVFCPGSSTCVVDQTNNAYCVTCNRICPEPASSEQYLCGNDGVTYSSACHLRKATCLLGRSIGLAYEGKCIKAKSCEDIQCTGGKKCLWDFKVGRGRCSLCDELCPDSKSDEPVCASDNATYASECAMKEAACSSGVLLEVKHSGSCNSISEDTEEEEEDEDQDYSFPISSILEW
In turn, `COc1cc(CO)cc(I)c1O[C@H]1C=C(C(=O)NCCO)C[C@@H](N(CC2CCCCC2)C(=O)c2cc3ccccc3oc2=O)[C@@H]1O` yielded a composite z-score of 0.175.

Take `COC(=O)C1=CC(c2ccc(CO)cc2)=CC(C2CC2)N(Cc2sc3ccccc3c2Cl)C=C1C(=O)OC` (stereo not given): the composite z-score came to 0.851.

As for `CSCC[C@@H]1NC(=O)CC=C[C@@H](C)COC(=O)[C@H](CCSC)NC(=O)CC=C[C@@H](C)COC1=O`, the composite z-score was 0.129.

In turn, `COC(=O)[C@@]1(Cc2ccc(OC)cc2)[C@H]2c3cc(C(=O)N(C)C)n(CCc4ccc(OC)c(Br)c4)c3C[C@H]2CN1C(=O)c1ccccc1` returned a composite z-score of 0.85.

The compound `COCC(=C=CC[C@H](O)c1ccc(OCCO)cc1)C[C@H](O)c1ccccn1` had a composite z-score of 0.193.

Regarding `O=C(NCc1ccccc1)[C@@]1(Cc2ccccc2)COC(c2ccc(OCCCO)cc2)=N1`, the composite z-score was found to be 0.0985.

In the case of `CO[C@@H]1COC(=O)[C@H](C)NC(=O)CC=C[C@@H](C)[C@H](OC)COC(=O)[C@H](C)NC(=O)CC=C[C@H]1C`, the composite z-score was 0.614.

The compound `CCCC=C(CCC)[C@@H](NS(=O)(=O)c1ccc(C(F)(F)F)cc1)c1ccc(-c2ccccc2)cc1` registered a composite z-score of 1.26.

The compound `CC(C)(C)OC(=O)CC[C@]1(C(=O)N2CCCCC2)N=C(c2ccc(OCCCO)cc2)O[C@H]1c1ccccc1` returned a composite z-score of 1.24.

Consider `CC(=O)NCCCC[C@@H]1NC(=O)[C@@H]2C[C@H](C(=O)NCCCCCNC(=O)CS)[C@H](c3ccc(O)cc3)N2C1=O`, for which the composite z-score amounted to 1.44.

For the compound `C=CCC(OC(C)=O)[C@@H]1[C@@H](N(Cc2ccc(-c3cccc(C(F)(F)F)c3)o2)C(=O)Cc2ccc(F)cc2)c2cc(OCCCO)ccc2N1C(=O)c1ccc(-c2ccccc2)cc1` (stereo not given in full), the composite z-score is 0.16.

In turn, `CO[C@]12C=C(Br)[C@@H](C[C@@H]1c1ccccc1)[C@@]1(CO1)C2=O` gave a composite z-score of 0.931.

Turning to `COCCOC(=O)N1C(=O)[C@@]2(c3cc(C#CCC(C(=O)OC)C(=O)OC)ccc31)[C@H](c1ccccc1OCCO)N1[C@H](c3ccccc3)[C@H](c3ccccc3)OC(=O)[C@H]1[C@@H]2C(=O)N1CCCCCCC1`, the composite z-score was 1.51.

The compound `CCOC(=O)C1=CC[C@@H](c2ccccc2)N(S(=O)(=O)c2ccc(C)cc2)[C@H]1C` returned a composite z-score of 0.92.

With `O=C1c2ccccc2[C@](Cc2ccccc2I)(C(=O)NCC(F)(F)F)[C@H](c2ccc(CO)cc2)N1Cc1ccccc1C(F)(F)F`, the composite z-score worked out at 0.678.
